From ChEMBL document CHEMBL4513216, “Probing the Open Global Health Chemical Diversity Library for Multistage-Active Starting Points for Next-Generation Antimalarials” (ACS Infect Dis, 2020)
Hit rate of the full screen: of about 65,000 compounds, about 2,100 (3.2%) showed an effect of 50% or more. The median lay at about -52%. The sample as a whole holds a higher share of strong results than the screen did.

Tested on: Plasmodium falciparum
Assay: Screen against P. falciparum Asexual Blood Stage (ABS), at 5uM
Type: functional, Dd2
Conditions: tested at 5 uM

SMILES	INHIBITION [%]
O=S(=O)(NCc1ccccc1)N(Cc1ccccn1)CC1CCCO1 (configuration not stated)	-181
COCc1ccccc1CNC(=O)CN1CCCC1c1noc(C)n1 (configuration not stated)	51.2
Cc1cc(CNC(=O)NC(C)(CO)C2CC2)c(C)s1 (configuration not stated)	-55.5
Cc1cc(O)ncc1NS(=O)(=O)c1cccc(F)c1F	-123
O=S(=O)(c1ccc(-c2cnco2)cc1)N1CCC2(CCCNC2)C1 (configuration not stated)	47
OC[C@H]1CN(Cc2c(Cl)cccc2Cl)C[C@H]1CN1CCCCC1	50.8
CC(C)c1ncc2c(n1)CN(CC(=O)Nc1ccncc1)CC2	-23.6
CN(Cc1cccnc1N)Cc1cccc2ncccc12	15.1
Cc1ncoc1C(=O)N1CCOC(Cc2ccccc2)C1 (configuration not stated)	-121
Cc1cnn(C2CN(CCOc3cccc(C#N)c3)C2)c1	-128
CC(C)c1nc(CN(C)C2CCN(CCNS(C)(=O)=O)C2)no1 (configuration not stated)	-20.9
COCc1nn(C(C)C)c2c1CCN(Cc1ccc(C)o1)C2	-31
CCOC(=O)C1CCN(C(=O)CN2CCCC2c2ccccc2C)CC1 (configuration not stated)	28.2
CCN(CC)C1CCN(C(=O)NCc2cccc(-n3cccn3)c2)C1 (configuration not stated)	-61.3
Cn1ccc(C(=O)NC2CCC23CCN(Cc2ccc(F)cc2)CC3)c1 (configuration not stated)	39.9
COc1cc(Cl)cc(CN2CCCC(N3CCCC3)C2)c1OC (configuration not stated)	64.1
CCn1c(CN2CCN(CCO)CC2)nc2c(F)cccc21	10.6
O=C(NC1CC(F)(F)C1)[C@]12COC[C@H]1CN(Cc1ccccc1)C2	-96
C=C(C)COc1cccc(C(=O)NC(C)c2nnn[nH]2)c1 (configuration not stated)	-109
COc1ccccc1CCN1CCCC(CN(C)Cc2cc(C)n[nH]2)C1 (configuration not stated)	55.5
O=C(NCCNc1cccnc1)C(c1cccnc1)N1CCCC1 (configuration not stated)	-11.7
COCCN1C[C@@H]2CN(S(=O)(=O)c3cccs3)C[C@@H]2C1=O	-43.2
Cc1ccc(CNC2CCN(CCc3ccncc3)CC2)s1	-1.43
CCc1cccc(N2CCC(NC(=O)c3ccncc3)CC2)c1	-62.9
c1ccc(CN2CCC(NCCc3ccc4c(c3)CCO4)CC2)nc1	36
Cc1cnn(C2CN(CC(=O)NCCCc3ccccc3)C2)c1	-108
COc1ccccc1S(=O)(=O)N1CC(N(C)C)Cc2ccccc21 (configuration not stated)	64.1
